From PubChem BioAssay
ALDH1A1 block: inhibitors of human aldehyde dehydrogenase 1A1 | Purified ALDH1A1, NADH fluorescence, propionaldehyde substrate | Potency, µM (titrated, usually from 75.3 µM), for the others: at the top dose activity, negative = inhibition, usual class: inhibitors | 220,000 tested, 7.3% active; active means well fitted inhibition curve with a large enough effect, not every such curve was filed as active; inconclusive means small, poorly fitted or top-dose-only effect, or another doubt; inactive means no such curve, though single readings can be large or run the other way;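 further: potency means the concentration at half of the fitted maximal effect; plate controls were no enzyme wells and a reference inhibitor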
Target sequence (P00352 whole entry, looked up): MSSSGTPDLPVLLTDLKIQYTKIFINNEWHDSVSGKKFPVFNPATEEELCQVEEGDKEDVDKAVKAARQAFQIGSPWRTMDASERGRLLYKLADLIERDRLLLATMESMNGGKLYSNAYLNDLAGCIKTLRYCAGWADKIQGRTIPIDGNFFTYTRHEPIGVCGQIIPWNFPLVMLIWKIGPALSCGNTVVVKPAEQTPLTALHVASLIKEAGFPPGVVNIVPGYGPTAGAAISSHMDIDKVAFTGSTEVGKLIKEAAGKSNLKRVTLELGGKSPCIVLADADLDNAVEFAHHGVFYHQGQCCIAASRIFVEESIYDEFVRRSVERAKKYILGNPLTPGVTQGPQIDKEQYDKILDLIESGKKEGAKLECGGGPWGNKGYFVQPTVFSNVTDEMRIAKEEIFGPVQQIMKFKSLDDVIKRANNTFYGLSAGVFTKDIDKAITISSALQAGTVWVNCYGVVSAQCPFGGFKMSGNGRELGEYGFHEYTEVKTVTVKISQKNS
HTT ATP protect: protects HTT-Q103 PC12 cells, measured by ATP | PC12 HTT-Q103 induced, cytoprotection, ATP luminescence, 40 h | Potency, µM (top dose mostly 56.4 µM), without a hit: cytoprotection (ATP increase), actives largely listed as activators | 230,000 tested, 0.14% active; further: potency means the concentration at half of the fitted maximal effect; % of control where 0% means no effect; nearly all actives have a fitted effect of over 45% in size
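Quantitative HTS on tebufenozide-induced (100 nM) PC12 cells expressing HTTQ103 exon 1–GFP; compounds tested as a concentration series; survival measured via cellular ATP.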
HTT aggregate: reduces HttQ103-GFP aggregates in PC12 cells; PC12 HttQ103-GFP aggregates, Acumen cytometry, 40 h; Potency, µM (titrated, usually from 46.1 µM), without a hit: at the top dose activity change, negative = inhibition, hits mostly inhibitors; 220,000 tested, 1.1% active; AID 1688; further: potency means the concentration at half of the fitted maximal effect; on the % scale 0 is the no-effect control and ±100 the full control effect; nearly all actives have a fitted effect of over 60% in size
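PC12 cells with ecdysone-inducible HTT exon1 Q103-GFP, induced by 100 nM tebufenozide, given compounds in a concentration series. GFP aggregates (1–25 um, 6 SD above background) counted in lysates by laser-scanning cytometry, 488 nm excitation.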
IMPase Li inh: cell-permeable IMPase inhibitors with lithium potentiation. AID 1457. Potency, µM (highest dose often 59.4 µM), inactives show at the highest dose activity, negative = IMPase inhibition, hits mostly inhibitors. 210,000 tested, 0.35% active. CHO-M1 cells, IP1 TR-FRET (IP-One), carbachol + lithium;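 further: IP1 builds up when IMPase is blocked and the TR-FRET signal falls; potency means the concentration at half of the fitted maximal effect; plate controls were basal vehicle for no effect and high inhibitor control for full effect; nearly all actives have a fitted effect of over 50% in size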
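Concentration–response in CHO-M1 cells, lithium-potentiated; 30 min at 37C. IP1 detected by competitive TR-FRET after 10 min lysis at RT. Hill-fitted AC50.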
HPGD inh: blocks human HPGD enzyme activity; AID 894; 150,000 tested, 4.3% active; Potency, µM, for inactives: top-dose activity change, negative = inhibition, actives largely listed as inhibitors; purified HPGD, NADH fluorescence kinetic, PGE2 substrate; P15428; active means well fitted inhibition curve with a large enough effect, not every such curve was filed as active; inconclusive means small, poorly fitted or top-dose-only effect, or another doubt; inactive means no such curve, though single readings can be large or run the other way; further: potency means the concentration at half of the fitted maximal effect; on the % scale 0 is the no-effect control and ±100 the full control effect
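NADH formation kinetics: reaction with 30 uM PGE2 and 1 mM NAD+ (final), 20 nM enzyme, Tris-HCl pH 8 with Tween 20, after 15 min compound preincubation at room temperature. Fluorescence change, last versus first of five reads.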
IMPase inh: cell-permeable inhibitors of inositol monophosphatase (IMPase); P97697; CHO-M1 cells, IP1 accumulation, HTRF TR-FRET ratio; inhibition (IP1 accumulation), % at 46.1 µM; 120,000 tested, under 10 active; AID 901; active means well fitted curve in the direction sought with a large enough effect in the signal ratio, not every such curve was filed as active; inconclusive means small, poorly fitted or top-dose-only effect, or a change in a side signal; inactive means no such curve, though single readings can be large or run the other way; the % refers to the signal ratio;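 further: cells stimulated with carbachol in lithium chloride buffer; plate controls were DMSO basal wells for no effect and reference inhibitor wells for full effect; higher means more IMPase inhibition seen as more IP1 and lower FRET ratio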
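CHO-M1 cells (CHO stably expressing M1 receptor), compound up to 46 uM final, stimulated with carbachol (50 uM as added) in buffer with 50mM LiCl, pH 7.4, 30 min at 37C. Cytosolic IP1 read by TR-FRET; AC50 from Hill fits.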
Starred values were filed as active, the others as inactive; ? = inconclusive; nt = not tested or not shown; [ ] = dose if it differs, or a comment. Only some compounds are listed: those with a hit (about 9.4% of all), similar ones and a draw of the others. Unless noted, the call rests on the fitted dose curve; in most records, active means well fitted curve in the direction sought with a large enough effect; inconclusive means small, poorly fitted or top-dose-only effect, or another doubt; inactive means no such curve, though single readings can be large; an effect the other way counts as inactive or inconclusive.

SMILES	ALDH1A1 block	HTT ATP protect	HTT aggregate	IMPase Li inh	HPGD inh	IMPase inh
COc1ccc(CC(=O)Nc2nc(-c3cccnc3)cs2)cc1	-8%	nt	21%	-6%	-14%	nt
CCOC(=O)c1cc(NC(=O)c2ccoc2C)cc(C(=O)OCC)c1	6.3µM*	7%[10 µM]	-2%	26%[38.3 µM]	-22%	11
O=C(CCCCCn1c(=S)[nH]c2ccc(N3CCOCC3)cc2c1=O)NCc1ccc2c(c1)OCO2	1%	nt	28%	?	nt	nt
NC(=O)N/N=C/c1coc2ccc(O)cc2c1=O	18µM*	8%[10 µM]	1%[9.22 µM]	nt	nt	nt
COC(=O)c1cc(C(=O)c2ccc(Cl)cc2)n2c(=O)/c(=C\N(C)C)sc12	0.25µM*	-17%	21%	-5%	nt	nt
COc1ccc(-c2cc(C(F)(F)F)n3nc(C(=O)N4CCCCC4)cc3n2)cc1	?	-21%	-12%	3%[38.3 µM]	?	-1
CCc1nnc(NS(=O)(=O)c2ccc(N/C=C\C(=O)c3ccc(C)cc3)cc2)s1	?	-34%	1%	-5%[38.3 µM]	25µM*	4
O=C(/C=C/c1ccccc1)n1cnnc1SC/C=C/c1ccccc1	-24%	9%[10 µM]	?	11%	14µM*	0
Cc1nnc(SC2CC(=O)N(c3ccccc3)C2=O)s1 (configuration not stated)	0.71µM*	-3%[1.9 µM]	?	11%	13µM*	2
Cc1cc(OC(C)C)c2c(-c3ccccc3)cc(=O)oc2c1	?	-8%	-18%	29%[38.3 µM]	?	2
C[C@@](N)(Cc1c[nH]c2ccccc12)C(=O)O	-3%[13.5 µM]	-3%[10 µM]	nt	4%	-1%	nt
C=CCc1c(C)nc(SC)nc1Nc1ccc(C(=O)O)cc1	-2%	-6%[10 µM]	1%	-1%[38.3 µM]	-20%	-1
COc1ccc(Cl)cc1C(=O)CSc1nnnn1C1CCCCC1	5µM*	4%[10 µM]	-20%	19%	-26%	14
COc1cc(C(=O)NC(=S)Nc2ccc([N+](=O)[O-])cc2C)cc(OC)c1OC	13µM*	8%[10 µM]	24%	2%	-7%	nt
COc1ccc(-c2nc3cnc(N4CCNCC4)nc3n(CCc3ccccc3)c2=O)cc1	?	?	nt	0%	?	nt
Cc1cccc(N2CCN(Cc3nnc(-c4ccc5c(c4)OCO5)o3)CC2)c1C	nt	nt	nt	nt	nt	-2
CC(C)CC(=O)Nc1ccc(-c2cn3ccsc3n2)cc1	0%	-188%[0.074 µM]	?	30%[38.3 µM]	25µM*	5
CC(C)Cc1c2c([nH]c(=S)c1C#N)CCCC2	-8%	nt	2%	?	22µM*	nt
CC(=O)Nc1ccc(S(=O)(=O)N2CCSC2c2ccco2)cc1 (configuration not stated)	?	27%[10 µM]	7%[9.22 µM]	2%	nt	nt
Cc1ccc(-c2nnc(Nc3ccccc3)c3ccccc23)cc1S(=O)(=O)NCc1nc2ccccc2[nH]1	nt	nt	nt	nt	nt	3
CCOC(=O)c1c(C)n(-c2ccccc2)c2ccc(OC(=O)c3ccccc3)cc12	nt	nt	nt	nt	nt	-1
C=CCNC(=O)c1ccc(C(=O)c2ccccc2)cc1	?	-17%	-16%[9.22 µM]	1%[38.3 µM]	13µM*	2
Cc1ccccc1-c1ccc(=O)n(CC(=O)Nc2ccc(C(=O)N3CCCC3)cc2)n1	?	-9%	-1%	-1%[38.3 µM]	14µM*	-1
CC(C)c1ccc(CN2CCN(C(=O)CCl)CC2)cc1	0.56µM*	nt	?	5%	nt	nt
Cc1cccc(OCc2n[nH]c(=S)n2C2CCCCC2)c1	?	9%[10 µM]	-4%	3%	10µM*	0
